Data reported in PubChem BioAssay (EPA / NIEHS).
Some compounds were tested as several samples or in several runs, with calls that do not always agree. Active and inactive are the calls of the source. How the source made its calls: active means hit-call score of the fitted dose curve at least 0.9, where 1 is the maximum; inactive means score below 0.9.

Tests used:
[1] = read-out: Transforming growth factor beta 1 (TGFb1), TGFB1 (gene 7040); assay: BSK_KF3CT_TGFb1: BioMAP Diversity Plus: KF3CT Assay for Transforming growth factor beta 1 (TGFb1) Biomarker Activity (AID 2283072); conditions: primary human keratinocytes with fibroblasts; actives raise or lower the signal
Outline: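 Primary human skin cells (keratinocytes, foreskin fibroblasts) were co-cultured, exposed to test chemical and sampled at 24 h. TGF-b1 levels were measured by ELISA and fitted bidirectionally relative to DMSO.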

[2] = read-out: C-C motif chemokine 2 (Homo sapiens) (UniProt P13500); assay: BSK_KF3CT_MCP1: BioMAP Diversity Plus: KF3CT Assay for Monocyte Chemoattractant Protein 1 (MCP1/CCL2) Biomarker Activity (AID 2283073); conditions: primary human keratinocytes with fibroblasts; actives raise or lower the signal
Outline: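 ELISA read-out of MCP-1, 24 h post-dose, in primary human skin keratinocytes co-cultured with fibroblasts. Parallel SRB staining monitors cytotoxicity; changes fitted both directions relative to DMSO.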

[3] = read-out: Matrix Metallopeptidase 9 (MMP9), MMP9 (gene 4318); assay: BSK_KF3CT_MMP9: BioMAP Diversity Plus: KF3CT Assay for Matrix Metallopeptidase 9 (MMP9) Biomarker Activity (AID 2283074); conditions: primary human keratinocytes with fibroblasts; actives raise or lower the signal;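 on AC50: MMP9 protein level quantified by ELISA in the co-culture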
Outline: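 Human keratinocyte/foreskin fibroblast co-culture; compound added; 24 h; MMP-9 by ELISA; bidirectional fit vs DMSO baseline.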

[4] = read-out: urokinase plasminogen activator (uPA), PLAU (gene 5328); assay: BSK_KF3CT_uPA: BioMAP Diversity Plus: KF3CT Assay for urokinase plasminogen activator (uPA) Biomarker Activity (AID 2283075); conditions: primary human keratinocytes with fibroblasts; actives raise or lower the signal
Outline: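 ELISA readout of uPA, analyzed for signal gain or loss relative to DMSO, from a human primary keratinocyte–foreskin fibroblast co-culture measured 24 h after chemical treatment.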

CD40, CD40 (gene 958) [5] = assay: BSK_LPS_CD40: BioMAP Diversity Plus: LPS Assay for CD40 Biomarker Activity (AID 2283076); conditions: primary human HUVEC with PBMC; actives raise or lower the signal
Outline: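 In the LPS system of human endothelial cells with peripheral blood mononuclear cells, CD40 levels were read by ELISA 24 h post-treatment. Signal changes in either direction were fitted against the DMSO baseline, with parallel SRB protein staining.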

[6] = read-out: E-selectin (Homo sapiens) (UniProt P16581); assay: BSK_LPS_Eselectin: BioMAP Diversity Plus: LPS Assay for Eselectin Biomarker Activity (AID 2283077); conditions: primary human HUVEC with PBMC; actives raise or lower the signal
Outline: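 E-selectin ELISA on LPS-stimulated endothelial cell/PBMC co-cultures, read 24 h post-treatment; gains and losses fitted against DMSO. Parallel SRB staining (0.1% SRB after 10% TCA fixation, 560 nm) flags overt cytotoxicity.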

[7] = read-out: Interleukin-8 (IL8), CXCL8 (gene 3576); assay: BSK_LPS_IL8: BioMAP Diversity Plus: LPS Assay for Interleukin-8 (IL8) Biomarker Activity (AID 2283078); conditions: primary human HUVEC with PBMC; actives raise or lower the signal
Outline: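 ELISA read-out of IL-8 after 24 h chemical treatment of LPS-activated endothelial/PBMC human primary co-cultures. Changes either up or down relative to DMSO; overt cytotoxicity checked by sulforhodamine B staining in parallel wells.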

[8] = BSK_LPS_SRB: Viability Assessment in the BioMAP Diversity Plus: LPS Assay (AID 2283079); conditions: primary human HUVEC with PBMC;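 further: total protein by sulforhodamine B absorbance as a cytotoxicity measure; measured one day after compound addition; fitted in both directions against DMSO so loss or gain of signal counts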
Outline: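 SRB viability endpoint: cells fixed with 10% TCA, stained with 0.1% SRB, read at 560 nm, 24 h post-dose. HUVEC/PBMC co-culture; signal change in either direction scored relative to DMSO.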

[9] = read-out: Interleukin-1 alpha (IL1a), IL1A (gene 3552); assay: BSK_LPS_IL1a: BioMAP Diversity Plus: LPS Assay for Interleukin-1 alpha (IL1a) Biomarker Activity (AID 2283080); conditions: primary human HUVEC with PBMC; actives raise or lower the signal
Outline: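 Readout is IL-1a level by ELISA, 24 h post-dose, fitted as gain or loss relative to DMSO. System: LPS-activated human primary co-culture of vascular endothelium and peripheral blood mononuclear cells, with parallel SRB total-protein cytotoxicity.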

[10] = read-out: Monocyte Chemoattractant Protein-1 (MCP1), CCL2 (gene 6347); assay: BSK_LPS_MCP1: BioMAP Diversity Plus: LPS Assay for Monocyte Chemoattractant Protein-1 (MCP1) Biomarker Activity (AID 2283081); conditions: primary human HUVEC with PBMC; actives raise or lower the signal;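 on AC50: secreted MCP-1 protein quantified by ELISA in culture supernatant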
Outline: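 Secreted MCP-1 read by ELISA at 24 h post-dosing in an LPS-activated co-culture of endothelial cells with peripheral blood mononuclear cells. Fits run in both directions, DMSO as baseline; parallel SRB staining tracks overt cytotoxicity.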

[11] = BSK_LPS_PGE2: BioMAP Diversity Plus: LPS Assay for Prostaglandin E2 (PGE2) Biomarker Activity (AID 2283082); conditions: primary human HUVEC with PBMC; actives raise or lower the signal;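 on AC50: secreted prostaglandin E2 measured by ELISA in LPS-stimulated co-culture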
Outline: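 LPS-activated HUVEC/PBMC co-culture; cmpd dosed, 24 h; PGE2 by ELISA; bidirectional fit vs DMSO; SRB (0.1%, TCA-fixed, 560 nm) in parallel plates for overt cytotox.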

[12] = read-out: Macrophage colony-stimulating factor (MCSF), CSF1 (gene 1435); assay: BSK_LPS_MCSF: BioMAP Diversity Plus: LPS Assay for Macrophage colony-stimulating factor (MCSF) Biomarker Activity (AID 2283083); conditions: primary human HUVEC with PBMC; actives raise or lower the signal
Outline: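 Bidirectional fitting against DMSO was applied to M-CSF levels read by ELISA at 24 h post-dose. The system pairs human umbilical vein endothelium with peripheral blood mononuclear cells; parallel SRB staining tracked cytotoxicity.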

[13] = read-out: Tissue Factor, F3 (gene 2152); assay: BSK_LPS_TissueFactor: BioMAP Diversity Plus: LPS Assay for Tissue Factor Biomarker Activity (AID 2283084); conditions: primary human HUVEC with PBMC; actives raise or lower the signal
Outline: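 Compound was added to an endothelial cell/PBMC co-culture, and after 24 h tissue factor (CD142) was read by ELISA. Gain or loss of signal was fitted against a DMSO baseline, and parallel SRB staining (560 nm) tracked overt cytotoxicity.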

[14] = read-out: Tumor necrosis factor (Homo sapiens) (UniProt P01375); assay: BSK_LPS_TNFa: BioMAP Diversity Plus: LPS Assay for Tumour Necrosis Factor alpha (TNFa) Biomarker Activity (AID 2283085); conditions: primary human HUVEC with PBMC; actives raise or lower the signal
Outline: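 Read-out is ELISA of TNFa in primary human endothelial cell–PBMC co-cultures at 24 h after compound. Activity in either direction was fitted against DMSO.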

[15] = read-out: Vascular cell adhesion molecule 1 (VCAM1), VCAM1 (gene 7412); assay: BSK_LPS_VCAM1: BioMAP Diversity Plus: LPS Assay for Vascular cell adhesion molecule 1 (VCAM1) Biomarker Activity (AID 2283086); conditions: primary human HUVEC with PBMC; actives raise or lower the signal
Outline: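 HUVEC + PBMC co-culture, LPS system; compound 24 h; VCAM-1 by ELISA; bidirectional fit vs DMSO control; parallel SRB (0.1%, TCA-fixed, 560 nm) for cytotoxicity.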

CD38, CD38 (gene 952) = assay: BSK_SAg_CD38: BioMAP Diversity Plus: SAg Assay for CD38 Biomarker Activity (AID 2283087); conditions: primary human HUVEC with PBMC; actives raise or lower the signal
Outline: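 Human HUVEC plus PBMC co-culture stimulated with superantigen; CD38 measured by ELISA 24 h after chemical dosing. Fluorescence read-out, bidirectional fit against DMSO; cytotoxicity tracked in parallel by SRB and Alamar Blue.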

CD40, CD40 (gene 958) [16] = assay: BSK_SAg_CD40: BioMAP Diversity Plus: SAg Assay for CD40 Biomarker Activity (AID 2283088); conditions: primary human HUVEC with PBMC; actives raise or lower the signal
Outline: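 CD40 is measured by fluorescence ELISA in an endothelial/PBMC primary human co-culture at 24 h post-dose. Fitting is bidirectional, DMSO baseline. Parallel SRB staining (560 nm) flags cytotoxicity.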

CD69, CD69 (gene 969) = assay: BSK_SAg_CD69: BioMAP Diversity Plus: SAg Assay for CD69 Biomarker Activity (AID 2283089); conditions: primary human HUVEC with PBMC; actives raise or lower the signal;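 on AC50: cell surface CD69 protein quantified by ELISA with fluorescence detection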
Outline: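 Primary human vascular co-culture (umbilical vein endothelium with peripheral blood mononuclear cells) exposed to test chemical for 24 h. CD69 levels quantified by fluorescence ELISA; DMSO served as negative control for bidirectional fitting.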

[17] = read-out: Monocyte Chemoattractant Protein-1 (MCP1), CCL2 (gene 6347); assay: BSK_SAg_MCP1: BioMAP Diversity Plus: SAg Assay for Monocyte Chemoattractant Protein-1 (MCP1) Biomarker Activity (AID 2283090); conditions: primary human HUVEC with PBMC; actives raise or lower the signal
Outline: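 MCP-1 levels in the endothelial–PBMC SAg co-culture were quantified by ELISA at 24 h post-dosing; both increases and decreases versus DMSO scored. Cytotoxicity monitored by SRB total protein in parallel cultures.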

[18] = read-out: E-selectin (Homo sapiens) (UniProt P16581); assay: BSK_SAg_Eselectin: BioMAP Diversity Plus: SAg Assay for Eselectin Biomarker Activity (AID 2283091); conditions: primary human HUVEC with PBMC; actives raise or lower the signal
Outline: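 Cell-surface E-selectin is read by ELISA at 24 h in the SAg co-culture of HUVEC and PBMC. Curves are fitted in both directions relative to DMSO. Parallel SRB total-protein staining tracks overt toxicity.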

Measured: AC50

Chain of Tumor necrosis factor (Homo sapiens) (P01375 whole entry, looked up): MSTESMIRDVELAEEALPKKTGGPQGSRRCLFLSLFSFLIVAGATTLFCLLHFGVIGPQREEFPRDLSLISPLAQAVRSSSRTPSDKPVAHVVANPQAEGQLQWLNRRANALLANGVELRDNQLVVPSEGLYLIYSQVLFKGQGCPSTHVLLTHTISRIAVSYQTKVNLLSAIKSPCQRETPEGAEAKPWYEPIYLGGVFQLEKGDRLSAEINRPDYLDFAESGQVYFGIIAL
Chain of E-selectin (Homo sapiens) (P16581 whole entry, looked up): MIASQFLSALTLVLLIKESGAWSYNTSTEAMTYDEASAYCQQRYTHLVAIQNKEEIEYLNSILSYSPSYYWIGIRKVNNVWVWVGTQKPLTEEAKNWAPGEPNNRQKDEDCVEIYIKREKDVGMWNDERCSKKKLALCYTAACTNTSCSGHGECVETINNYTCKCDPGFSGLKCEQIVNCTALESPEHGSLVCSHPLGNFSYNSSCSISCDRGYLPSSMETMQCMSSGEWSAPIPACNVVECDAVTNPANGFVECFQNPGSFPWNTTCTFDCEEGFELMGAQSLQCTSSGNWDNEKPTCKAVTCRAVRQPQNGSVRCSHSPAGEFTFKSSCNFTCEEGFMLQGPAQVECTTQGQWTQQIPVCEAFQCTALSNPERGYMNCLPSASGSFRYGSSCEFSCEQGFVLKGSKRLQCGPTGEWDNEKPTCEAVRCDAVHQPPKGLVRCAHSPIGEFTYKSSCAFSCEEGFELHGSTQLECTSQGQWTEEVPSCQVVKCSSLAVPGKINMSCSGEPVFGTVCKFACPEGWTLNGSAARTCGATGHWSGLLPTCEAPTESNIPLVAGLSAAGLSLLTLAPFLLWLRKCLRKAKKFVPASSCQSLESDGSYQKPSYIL

O=C(c1ccccc1)c1ccccc1
active: [11] 0.569 µM
inactive: all other assays above

O=C1OC2(c3ccccc31)c1cc(I)c(O)c(I)c1Oc1c2cc(I)c(O)c1I
inactive: [7] | [8] | [14]
active: [1] 3.45 µM | [2] 3.51 µM | [3] 14.9 µM | [4] 9.05 µM | CD40, CD40 (gene 958) [5] 8.71 µM | [6] 8.58 µM | [9] 9.13 µM | [10] 6.33 µM | [11] 3.14 µM | [12] 6.69 µM | [13] 19.8 µM | [15] 9.02 µM | CD38, CD38 (gene 952) 7.06 µM | CD40, CD40 (gene 958) [16] 12 µM | CD69, CD69 (gene 969) 10.5 µM

CS(=O)(=O)c1ccc([C@@H](CC2CCCC2)C(=O)Nc2cnccn2)cc1Cl
inactive: all assays above

CN(Cc1cnc2nc(N)nc(N)c2n1)c1ccc(C(=O)N[C@@H](CCC(=O)O)C(=O)O)cc1
active: [4] 4.77 µM | [10] 0.1 µM
inactive: [1] | [2] | [3] | [4] | CD40, CD40 (gene 958) [5] | [6] | [7] | [8] | [9] | [10] | [11] | [12] | [13] | [14] | [15] | CD38, CD38 (gene 952) | CD40, CD40 (gene 958) [16] | CD69, CD69 (gene 969) | [17] | [18]

OCC(CO)(CBr)CBr
not listed: [17]
inactive: all other assays above
